Some test systems named below: NCI-H23 lung; NCI-H226 lung; NCI-H322M lung; HOP-62 NSCLC; HOP-92 NSCLC; NCI-H522 lung; A549/ATCC NSCLC; 786-0 renal; COLO 205 colon; DU-145 prostate; K-562 leukemia; MALME-3M melanoma; MDA-MB-231 breast; RXF 393 renal; SF-268 CNS; SF-295 CNS; SF-539 CNS; UACC-257 melanoma; NCI-H460 lung; M14 melanoma.
What all share (experiment): NCI-60 one-dose screen, 48 h (100 = growth as untreated, 0 = no growth, -100 = all killed)
Common to all, as to conditions: 10 µM unless noted

The panel holds about 83,000 compounds, 20% with a hit somewhere; the sample as a whole holds those more often.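 In brief: 96-well plates, 48 h treatment, single concentration, percent growth endpoint.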 Values without a mark were called inactive. The source made the active and inactive calls. Rule for the calls: active = growth percent below 10; inactive = the rest.

In the case of `O=C(OC12CC3CC(CC(C3)C1)C2)c1ccc(NCc2cc(O)ccc2O)cc1`, the growth was -21.9% (active) in the experiment with NCI-H23 lung; -63.6% (active) in the experiment with NCI-H226 lung; 47.6% in the experiment on NCI-H322M lung; -55.7% (active) in the experiment on HOP-62 NSCLC; -36.9% (active) in the experiment with HOP-92 NSCLC; -74.7% (active) in the experiment with NCI-H522 lung. Moreover, the growth is -21.9% (active) in the experiment on A549/ATCC NSCLC; -90% (active) with 786-0 renal; -71.2% (active) in the experiment with COLO 205 colon; 19.9% in the experiment on DU-145 prostate; -49.3% (active) in the experiment with K-562 leukemia; -93.5% (active) in the experiment on MALME-3M melanoma. For the same compound, the growth in the experiment on MDA-MB-231 breast was -39.8% (active); in the experiment on RXF 393 renal it was -60.8% (active); in the experiment on SF-268 CNS, -6.88% (active); in the experiment on SF-295 CNS, -14.7% (active); in the experiment with SF-539 CNS, -95.6% (active); in the experiment on UACC-257 melanoma it was 5.57% (active).

Turning to `O=C1C=CC(=O)N1c1ccccc1`, the growth in the experiment with NCI-H23 lung is 98.2%; in the experiment with NCI-H226 lung, 87.7%; with NCI-H322M lung, 110%; with HOP-62 NSCLC, 92%; in the experiment on NCI-H460 lung it was 110%; with NCI-H522 lung, -51.8% (active). Moreover, the growth in the experiment with A549/ATCC NSCLC is 102%; with 786-0 renal, 94.5%; in the experiment with DU-145 prostate, 109%; in the experiment on K-562 leukemia, 52.6%; with MALME-3M melanoma it was 101%; with MDA-MB-231 breast, 78.6%. For the same compound, the growth in the experiment with RXF 393 renal was 88.7%; in the experiment with SF-268 CNS, 112%; in the experiment with SF-539 CNS it was 100%; with UACC-257 melanoma it was 96.9%; in the experiment on M14 melanoma it was 94.2%.

As to `Oc1ccc2ccccc2c1N=Nc1ccccn1`, the growth is 42.6% in the experiment on NCI-H23 lung; 19.1% in the experiment with NCI-H226 lung; 47.8% with NCI-H322M lung; 30.1% in the experiment on HOP-62 NSCLC; 17.4% with NCI-H460 lung; 53.5% in the experiment on A549/ATCC NSCLC. Also, the growth in the experiment with 786-0 renal is 7.32% (active); with COLO 205 colon it was 15.9%; in the experiment with DU-145 prostate, 50.2%; with K-562 leukemia, 15.2%; with MALME-3M melanoma, 59.7%; in the experiment with MDA-MB-231 breast, 36.3%. Further, the growth is 38.3% in the experiment on RXF 393 renal; 36% in the experiment on SF-268 CNS; 26.8% with SF-295 CNS; 15.7% in the experiment with SF-539 CNS; 17.6% in the experiment on UACC-257 melanoma; 15.6% in the experiment with M14 melanoma.

Regarding `CCOc1ccc2c(c1)/C(=C\C=C\C1CC(C)C3CC(OCC)CCC3N1CC)CC(C)N2CC` (stereo not drawn), the growth with NCI-H23 lung was 14.5%; in the experiment on NCI-H226 lung, 18.1%; in the experiment with NCI-H322M lung it was 4.18% (active); in the experiment with HOP-62 NSCLC, 11.6%; in the experiment with NCI-H460 lung it was 8.11% (active); in the experiment on NCI-H522 lung, -19.3% (active). Besides, the growth is 4.18% (active) with A549/ATCC NSCLC; 10.3% with 786-0 renal; -46.7% (active) in the experiment on COLO 205 colon; 14.8% with DU-145 prostate; 4.61% (active) in the experiment with K-562 leukemia; -30.1% (active) in the experiment with MALME-3M melanoma. Moreover, the growth was 13.6% in the experiment with MDA-MB-231 breast; 21.7% with SF-268 CNS; 19.5% in the experiment with SF-539 CNS; -25.2% (active) with UACC-257 melanoma; 14.9% in the experiment on M14 melanoma.

On to `COc1cc(-c2ccc(-[n+]3nc(-c4ccc([N+](=O)[O-])cc4)nn3-c3ccc([N+](=O)[O-])cc3)c(OC)c2)ccc1-[n+]1nc(-c2ccc([N+](=O)[O-])cc2)nn1-c1ccc([N+](=O)[O-])cc1`, for which the growth with NCI-H23 lung was 26.1%; in the experiment on NCI-H226 lung, -32.5% (active); in the experiment on NCI-H322M lung, 44.3%; in the experiment on HOP-62 NSCLC, -59.7% (active); in the experiment on NCI-H460 lung, 3.02% (active); in the experiment on A549/ATCC NSCLC, 11.8%. Also, the growth in the experiment on 786-0 renal was 0.457% (active); with COLO 205 colon, -69% (active); in the experiment on DU-145 prostate, -32.7% (active); in the experiment on K-562 leukemia it was 3.89% (active); in the experiment with MALME-3M melanoma, -44.6% (active); with MDA-MB-231 breast, 51.4%. The growth in the experiment on RXF 393 renal is -39.9% (active); in the experiment on SF-268 CNS it was -33.9% (active); with SF-295 CNS, -30.7% (active); with SF-539 CNS it was -66.4% (active); in the experiment with UACC-257 melanoma, -42.5% (active); with M14 melanoma it was 58.3%.

Consider `O=C(CCl)N(c1ccccc1)c1ccccc1`, for which the growth in the experiment on NCI-H23 lung was 98.1%; with NCI-H226 lung, 102%; in the experiment with NCI-H322M lung, 95%; with HOP-62 NSCLC, 105%; in the experiment on HOP-92 NSCLC, 78.5%; with NCI-H522 lung, -29.7% (active). Moreover, the growth was 103% with A549/ATCC NSCLC; 108% in the experiment with 786-0 renal; 111% in the experiment with COLO 205 colon; 110% in the experiment with DU-145 prostate; 105% with K-562 leukemia; 98.6% in the experiment on MALME-3M melanoma. The growth is 114% in the experiment on MDA-MB-231 breast; 104% with RXF 393 renal; 105% in the experiment with SF-268 CNS; 103% in the experiment with SF-295 CNS; 108% with SF-539 CNS; 94.1% in the experiment with UACC-257 melanoma. For the same compound, the growth with M14 melanoma is 95.9%.

Regarding `CN1CSC(=S)N(Cc2ccccc2)C1`, the growth in the experiment on NCI-H23 lung is 83.9%; with NCI-H226 lung, 104%; with NCI-H322M lung it was 102%; in the experiment with HOP-62 NSCLC, 108%; with HOP-92 NSCLC, 69.4%; in the experiment with NCI-H522 lung, -25.6% (active). For the same compound, the growth was 107% in the experiment on A549/ATCC NSCLC; 100% in the experiment with 786-0 renal; 113% in the experiment with COLO 205 colon; 110% in the experiment with DU-145 prostate; 49.9% in the experiment on K-562 leukemia; 99.3% in the experiment with MALME-3M melanoma. In addition, the growth is 90.7% in the experiment on MDA-MB-231 breast; 83.1% with RXF 393 renal; 105% in the experiment with SF-268 CNS; 106% with SF-295 CNS; 84.3% in the experiment on UACC-257 melanoma; 92% in the experiment on M14 melanoma.

For `O=[N+]([O-])c1ccc2c(c1)Cc1ccccc1-2`, the growth in the experiment on NCI-H23 lung was 99.9%; with NCI-H226 lung, 108%; in the experiment on NCI-H322M lung, 106%; in the experiment on HOP-62 NSCLC, 94.8%; with NCI-H460 lung it was 99.9%; in the experiment with A549/ATCC NSCLC it was 94.8%. The growth with 786-0 renal was 91%; with COLO 205 colon, 116%; in the experiment on DU-145 prostate, 97.7%; in the experiment on K-562 leukemia, 94.5%; with MALME-3M melanoma, 95.7%; in the experiment with MDA-MB-231 breast it was 102%. Further, the growth with RXF 393 renal is 109%; with SF-268 CNS it was 95.9%; in the experiment with SF-295 CNS it was 100%; in the experiment with SF-539 CNS, 100%; with UACC-257 melanoma, 97.2%; in the experiment on M14 melanoma it was 106%.

The record behind these values is PubChem BioAssay (NCI).
